Screening results (PubChem)
Ins promoter up – MIN6 insulin promoter up-regulation | MIN6 insulin promoter-GFP reporter, high-content imaging; active compounds read high | z-score at 5 µM | 190,000 compounds, 0.3% hits | AID 1625;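 active = z-score above 3 at 5 µM with at least 500 cells counted in the well; inconclusive = wells under 500 cells, flagged as cytotoxic or low count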
Insulin prom inh – TRM-6 insulin promoter activity inhibition | 130,000 compounds, 0.9% hits | AID 1273 | inhibition, % at 2 µM | TRM-6 cells (human fetal islet line), insulin promoter-eGFP reporter, imaging; reporter expression induced with tamoxifen;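 active = inhibition above the mean plus 3 SD, with well images judged a real hit on visual review, cut at about 60% in these data, passing the limit was not always enough; inconclusive = inhibition over the cutoff but images rejected on review; inactive = inhibition not above the cutoff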
PERK inh – blocks human PERK kinase; Q9NZJ5; CHO PERK-DD fusion, SEAP luminescence translation reporter; inhibition, % at 5.6 µM; 220,000 compounds, 0.17% hits;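 active = inhibition above the mean inhibition of all tested compounds plus 3 SD, set separately per screening campaign, cut at about 2.9% in these data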;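 note: PERK kinase domain activated by AP20187 dimerizer at 100 nM; 0% = DMSO with dimerizer and 100% = rapamycin at 8.4 µM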
Autophagy HCS – alters autophagy in cells; MEF GFP-LC3 puncta imaging; test concentration mostly 10 µM; calls only at 10 µM (by protocol); 190,000 compounds, 0.98% hits; AID 463193;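 active = percentage of spot-positive cells more than 3 SD above its plate mean, without a fluorescence outlier flag or 80% toxicity; inconclusive = no clear call, values can overlap the other calls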;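 note: spot-positive cell cutoff set from DMSO-treated cells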
eIF4E 4G PPI – eIF4E/eIF4G interaction inhibition in translation initiation; P63073+Q04637; TR-FRET eIF4E-eIF4GI(517-606) binding, 2 h; inhibition, % at 21.7 µM; 220,000 compounds, 0.37% hits; AID 782;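 active = inhibition above about 30%, limit read from the data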;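 note: 0% = full FRET control wells and 100% = background wells lacking eIF4GI fragment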
An asterisk follows results filed as active; i = inactive; ? = inconclusive; nt = no result given; + = active, no number; [ ] = another dose, or the depositor's remark. Only some compounds are listed: those with a hit (about 2% of all), similar ones and a draw of the others.

SMILES	Ins promoter up	Insulin prom inh	PERK inh	Autophagy HCS	eIF4E 4G PPI
CN(C)c1ccc(/C=C/c2cccc[n+]2[O-])cc1	0.21	nt	0	nt	1
CC(OC(=O)C1=Cc2ccccc2OC1)C(=O)NC(C)(C)C (centres undefined)	0.05	nt	0	i	0
COc1ccccc1/C=N/NC(=O)C(=O)N1CCN(c2ccccc2OC)CC1	0.17	32	1	i	-1
CN(CC(=O)N1CCCCC1)S(=O)(=O)c1cccc2cccnc12	0.02	86*	1	i	4
C=CCNC(=O)c1onc(CSc2cccc(OC)c2)c1C(=O)NCC=C	-0.29	nt	nt	nt	0
Cn1cccc1Cc1nnc(SCC(=O)Nc2nc3ccccc3s2)n1CCc1ccccc1	0.57	nt	-1	+	0
COc1cccc(-c2ccc3c(N)c(C(=O)NC4CC4)sc3n2)c1	-0.98	nt	-1	nt	-3
Cc1nn(-c2ccccc2)c(C)c1/C=N/Nc1nc2ccccc2[nH]1	0.1	84*	-1	i	-4
CN(C)c1ccc(/C=C/c2ccc3c4ccccc4ccc3[n+]2-c2ccccc2)cc1	?	nt	-2	+	75*
O=C(Nc1cccc(S(=O)(=O)N2CCCCC2)c1)c1c2c(nc3ccccc13)CCN(Cc1ccccc1)C2	nt	-19	-1	+	-2
CCN(CC)c1cccc(OCC(=O)N(C)CCC#N)c1	-0.19	nt	-1	+	11
CCN(Cc1ccncc1)C(=O)CCc1nnc(CCc2ccc(OC)cc2)o1	nt	nt	0	i	-3
Cc1ccnc(SCC(=O)c2ccc(Br)cc2)c1C#N	0.01	61*	-1	i	2
COc1cc(/C=N/NC(=S)NC2CC3CC2C2C=CCC32)ccc1O (centres undefined)	-0.69	nt	0	nt	7
CC(C(=O)Nc1cc([N+](=O)[O-])ccc1Cl)N1CCN(c2ccc(O)cc2)CC1 (centres undefined)	-1.4	72*	0	i	9
CCOc1cc(C2C3=C(CC(C)(C)CC3=O)Nc3n[nH]c(C)c32)ccc1O (centres undefined)	-0.08	-82	0	i	-3
Nc1ccc2nc(-c3cc(Cl)c(N)c(Cl)c3)[nH]c2c1	nt	67	0	i	39*[fluorescence artefact?]
COC(=O)C1=C(Nc2ccc(C)cc2)C=C(C)C(C(=O)OC)C1c1ccc(OC)cc1 (centres undefined)	nt	-378	-1	+	-2
O=C(CCn1[nH]c(=O)c2ccccc2c1=O)NCCO	-0.08	-14	0	i	35*
Cc1ccc(NC(=O)CN2C(=O)S/C(=C/c3ccc(O)c([N+](=O)[O-])c3)C2=O)cc1C	-0.07	nt	0	i	45*
O=c1cc(O)c2sc3nc(-c4cccnc4)cc(C(F)(F)F)c3c2[nH]1	0.2	-10	1	i	6
N#C/C(=C/c1ccc(N2CCOCC2)o1)c1ccc(Cl)cc1	nt	-63	0	+	7
O=C(COC(=O)c1ccc(Br)cc1)Nc1ccccc1Br	0.02	nt	1	i	7
CCNc1nc(NC(C)C)nc(Oc2ccc(OCCOc3ccccc3)nn2)n1	-0.95	nt	0	i	57*
CC(NC(=O)C1CCCC1)C1CC2CCC1C2 (centres undefined)	1.1	71*	1	i	0
SMILES	Ins promoter up	Insulin prom inh	PERK inh	Autophagy HCS	eIF4E 4G PPI
CCCCSc1nc(C)cc(SCC(=O)N/N=C/c2ccccc2)n1	nt	-50	1	i	0
Cc1ccsc1/C=C/c1ccc2cccc(O)c2n1	-0.26	3	0	i	2
C=CCN=C(C)C1=C(O)CCC1=O	0.71	20	2.9*	i	0
CCC(=Cc1ccc(CC)cn1)CC	0.88	nt	2	nt	-8
Cc1ccccc1NC(=S)NCC(c1cccnc1)N(C)C (centres undefined)	0.88	nt	0	i	7
COc1ccc(/C=C(/NC(=O)c2cccc([N+](=O)[O-])c2)C(=O)O)cc1	0.32	47	1	i	-3
O=[N+]([O-])c1ccc(C2NS(=O)(=O)N=C3CCCCCN32)cc1 (centres undefined)	0.1	nt	3.6*	nt	2
COc1c(Br)cc(Br)cc1/C=N/NC(=O)c1ccncc1	0.11	nt	0	i	1
O=C(O)c1cnc(-c2ccccc2)nc1Sc1ccc(Cl)cc1Cl	nt	42	1	i	0
Cc1ccc(-c2cn3cccc(C)c3n2)cc1	-0.01	73*	0	i	2
Cc1ccc(C)c(NC(=O)Cn2nnc(-c3ccc(N4CCOCC4)cc3)n2)c1	-0.09	0	1	+	0
CCN1CCN(CCCN(Cc2ccco2)C(=S)Nc2cccc(Cl)c2C)CC1	-0.43	nt	1	+	2
O=C(N/N=C\c1ccc(-c2ccc([N+](=O)[O-])cc2)o1)c1ccc2c(c1)OCO2	0.48	3	1	+	1
COC(=O)Oc1nsnc1N1CCOCC1	nt	-18	1	i	26
O=C(Cn1nc(-c2ccccc2)ccc1=O)NCC1COCCO1 (centres undefined)	nt	100*	2	i	3
Cc1oc(S(=O)(=O)N2CCCCC2)cc1NC(=O)Nc1ccc(Cl)cc1	0.03	nt	0	nt	-3
COc1ccc(N/C=C/c2nc(SC)nnc2C)cc1	0.26	nt	0	+	3
N/C(=N\N=C\c1ccc(O)cc1)c1nonc1N	0.14	nt	1	i	0
O=C(Cn1c(NCCO)nc2ccccc21)NCC1CCCO1 (centres undefined)	0.23	nt	0	+	2
CCc1ccc(NC(=O)CCn2cccc2)cc1	0.37	18	1	i	-3
CN(C)c1ccc(N=C/C=C2\N(C)c3ccccc3C2(C)C)cc1	nt	-6	-1	i	10
Cc1cc2oc(=O)cc(Cn3ncc(Cl)c(Cl)c3=O)c2cc1Cl	?	nt	1	+	1
Cc1cccc(NC(=O)CN2C(=O)N/C(=C/c3cc(C)n(C)c3C)C2=O)c1	-0.15	83*	0	i	2
COC(=O)C1=C(C)OC(N)=C(C#N)C1c1ccccc1 (centres undefined)	-0.03	-44	2	i	-1
CCC(CC)C(=O)c1c[nH]c(C(=O)N2CCN(c3ccccc3F)CC2)c1	-0.1	nt	1	i	0
SMILES	Ins promoter up	Insulin prom inh	PERK inh	Autophagy HCS	eIF4E 4G PPI
CN1CCN(CCCNC(=O)c2ccc(CSCc3cccc(Cl)c3)o2)CC1	-0.63	-92	-1	i	4
O=C(Cn1nc2ccccc2n1)N/N=C/c1cc(Cl)cc([N+](=O)[O-])c1O	0.46	nt	2	i	1
c1ccc(CSc2nc3ccccc3[nH]2)cc1	0.21	nt	2	nt	-3
O=C(O)C1CC=CCC1C(=O)c1ccccc1 (centres undefined)	-1.1	66*	1	i	-2
CCC(C)NS(=O)(=O)c1ccc(OCC(=O)NCc2ccccn2)cc1 (centres undefined)	0.22	-40	3.2*	i	2
Cc1ccnc(N2CCN(c3c4c(c(C#N)c5nc6ccccc6n35)CCC4)CC2)c1	nt	86*	0	i	nt
CC(C)CNC(=O)Cn1c(=O)c2c(ncn2CC(C)C)n(Cc2ccccc2)c1=O	-0.12	nt	0	+	0
COc1ccc(OC)c(NC(=O)c2ccc3c(=O)n(CCc4ccccc4)c(=S)[nH]c3c2)c1	0.76	nt	0	+	-3
